Screening results from PubChem BioAssay.
Compounds with a hit are over-represented: about 2.8% of the library has one in this group of screens.
Peg3 promoter: Peg3 promoter-driven luciferase inhibitors, primary screen, cell-based, HeLa, luciferase luminescence. inhibition, % at 20 µM. HeLa PEG-Prom luciferase reporter, overnight. actives 1.7% (n = 360,000);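 active = inhibition of at least 50% at 20 µM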
KKLEB cytotox: cytotoxicity in KKLEB CF airway cells, primary screen, cytotoxicity control for CF NF-kB inhibitor project, cell-based, uHTS, fluorescence assay plates. KKLEB CF airway cells viability, ATPlite luminescence, overnight; hits give low values; cells stimulated with P. aeruginosa culture filtrate. activity change (cytotoxicity), % at 5 µM. actives 0.36% (n = 360,000);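 active = corrected activity change at or below -50% at 5 µM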
Shn3 inh set2: reduction of Shn3 3'UTR firefly luciferase signal, primary screen, Schnurri-3 inhibitor project, cell-based, Clone20 osteoblasts, set 2. Clone20 osteoblast Shn3 3'UTR firefly luciferase, 24 h. inhibition, % at 12.5 µM. actives 0.52% (n = 360,000);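 active = mean inhibition of at least 75% with every replicate also reaching 75%; inconclusive = mean inhibition at least 75% but some replicate below; inactive = mean inhibition below 75%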;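 note: 0% = median of neutral control wells and 100% = pilot-screen positive control compound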
HIF-2a inh: HIF-2a reporter inhibitors, primary screen, luminescence, 786-0 RCC cells; 786-0 RCC cells HIF-2a reporter, luciferase luminescence, overnight; inhibition, % at 18.8 µM; actives 0.72% (n = 360,000);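 active = inhibition of the luminescence signal of 40% or more relative to plate controls, in a single-dose primary screen at 18.75 µM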
TRPM1 prom inh: inhibitors of MITF-dependent TRPM1 promoter reporter, primary screen, cell-based, SK-MEL-5, single point, luciferase; SK-MEL-5 TRPM1 promoter luciferase, 24 h; inhibition, % at 12.5 µM; actives 0.83% (n = 330,000);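 active = mean inhibition across replicates of 60% or more, whatever share of single replicates reaches that level; inconclusive = some that reach 60%, reason not given; inactive = mean inhibition across replicates below 60%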
CF NFkB block: inhibitors of PAF-induced NF-kB signaling, primary screen, cell-based, GFP fluorescence, uHTS; KKLEB NF-kB-GFP reporter, GFP fluorescence overnight; inhibition, % at 5 µM; actives 0.86% (n = 360,000); AID 588850, 2011;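 active = at least 50% inhibition at 5 µM, scaled per plate between neutral and stimulator controls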;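 note: PAF is a Pseudomonas aeruginosa culture filtrate used as stimulus; plate controls were PAF-stimulated DMSO wells for no effect and unstimulated DMSO wells for full effect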
CF NFkB inh conf: inhibitors of PAF-induced NF-kB signaling, retest, confirmation, cell-based, GFP fluorescence, single concentration. shares compounds with CF NFkB block. KKLEB CF airway cells, overnight. inhibition, % at 5 µM. actives 64% (n = 1,300). AID 602472, 2012; in the data active = inhibition above about 40%;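 note: stimulus PAF is a Pseudomonas aeruginosa filtrate and not platelet activating factor; plate controls were DMSO wells with stimulus for no effect and unstimulated DMSO wells for full effect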
Mdm2-MdmX confirm: retested Mdm2-MdmX interaction blockers, confirmation, cell-based, luminescence, single concentration, set 2 | AID 504601, 2011 | shares compounds with HIF-2a inh | actives 99% (n = 740) | inhibition, % at 8 µM | SaOS-2 split-luciferase Mdm2/MdmX complementation;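 active = mean inhibition of the luminescence signal across two replicates at or above 26 percent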
Target sequence (O15151 whole entry, looked up): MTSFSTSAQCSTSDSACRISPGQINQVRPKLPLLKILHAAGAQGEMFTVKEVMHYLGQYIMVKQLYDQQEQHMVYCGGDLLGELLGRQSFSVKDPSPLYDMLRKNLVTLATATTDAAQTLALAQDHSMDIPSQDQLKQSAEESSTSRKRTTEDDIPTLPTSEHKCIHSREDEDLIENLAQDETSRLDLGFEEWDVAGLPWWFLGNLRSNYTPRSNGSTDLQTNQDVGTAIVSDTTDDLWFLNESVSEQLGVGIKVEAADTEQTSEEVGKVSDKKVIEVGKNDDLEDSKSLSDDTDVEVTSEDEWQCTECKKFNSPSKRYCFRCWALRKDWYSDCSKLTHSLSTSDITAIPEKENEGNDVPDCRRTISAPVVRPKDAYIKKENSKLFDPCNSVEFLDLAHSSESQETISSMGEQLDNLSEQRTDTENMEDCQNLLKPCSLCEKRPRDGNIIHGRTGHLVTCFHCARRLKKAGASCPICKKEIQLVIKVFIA
Target sequence (Q00987 whole entry, looked up): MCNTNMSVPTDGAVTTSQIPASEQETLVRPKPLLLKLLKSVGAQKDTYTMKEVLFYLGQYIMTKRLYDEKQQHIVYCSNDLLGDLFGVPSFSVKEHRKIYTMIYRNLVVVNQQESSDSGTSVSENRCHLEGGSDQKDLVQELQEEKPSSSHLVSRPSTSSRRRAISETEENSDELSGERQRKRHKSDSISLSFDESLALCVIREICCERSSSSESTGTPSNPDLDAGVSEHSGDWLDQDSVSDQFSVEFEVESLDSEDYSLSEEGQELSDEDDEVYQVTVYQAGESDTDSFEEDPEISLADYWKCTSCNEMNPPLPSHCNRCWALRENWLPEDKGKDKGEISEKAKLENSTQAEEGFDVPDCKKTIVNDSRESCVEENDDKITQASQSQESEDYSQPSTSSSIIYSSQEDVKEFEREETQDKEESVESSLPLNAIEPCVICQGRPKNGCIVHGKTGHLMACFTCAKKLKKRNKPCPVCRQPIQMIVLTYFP
HIF-2a conf: HIF-2a reporter inhibitor retest, confirmation, luminescence, 786-0 RCC cells | shares compounds with HIF-2a inh | HIF-2a luciferase reporter luminescence, overnight | inhibition, % at 18.8 µM | actives 56% (n = 1,800);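 active = mean inhibition across four replicates of at least 40 percent at the single tested concentration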
HIF-1a counter: HIF-1a luciferase reporter signal reduction – MiaPaCa-2 cells, single concentration, counter-screen for HIF-2a inhibitor project, confirmation; shares compounds with HIF-2a inh; MiaPaCa-2 HIF-1a luciferase reporter, desferoxamine, overnight; inhibition, % at 18.8 µM; actives 72% (n = 1,800); AID 651589, 2012;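 active = mean inhibition of the reporter signal across four replicates at the single tested dose of 50% or more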
* marks the source's active call; other numbers are inactive results; ? = inconclusive; . = no result given.

SMILES	Peg3 promoter	KKLEB cytotox	Shn3 inh set2	HIF-2a inh	TRPM1 prom inh	CF NFkB block	CF NFkB inh conf	HIF-2a conf	HIF-1a counter	others
COC(=O)c1c(C)[nH]c(C(=O)COc2ccc3ccc(=O)oc3c2)c1C	31.8	7.9	-8.3	5.8	-2.1	-15.8	.	.	.
Cc1noc(C)c1CSCC(=O)Oc1ccc(N(C)S(=O)(=O)c2ccc(Cl)cc2)cc1	10.1	5.5	0.5	12.2	3.2	28.0	.	.	.
O=C(CNc1ccc(C(F)(F)F)cc1)Nc1cccc(S(=O)(=O)N2CCCCC2)c1	15.3	-13.1	37.2	-12.2	.	9.8	.	.	.
CC(=O)OC1CCC2C3CCC4OC(=O)CCC4C3CCC12C (stereo not drawn)	3.9	12.5	-15.5	-10.0	-8.4	-23.0	.	.	.
COC(=O)[C@]1(Cc2ccccc2)N[C@H](CN(C)S(=O)(=O)c2ccc(-c3ccccc3)cc2)[C@@H]2C(=O)N(C)C(=O)[C@@H]21	-0.7	1.1	0.0	1.3	2.2	5.5	.	.	.
Cc1cc(C(=O)Cn2ncc(Cl)c(Cl)c2=O)c(C)n1CC(F)(F)F	99.7*	-21.5	22.6	94.3*	43.0	76.9*	-23.0	-15.2	103.3*
FC(F)(F)c1nnc2c(Sc3ccc(Cl)cc3)nc3ccccc3n12	67.3*	-16.8	7.9	41.5*	78.5*	103.6*	101.1*	9.6	45.7
CC(C)(C)C(=O)Cn1ncc(Br)c(Br)c1=O	97.1*	-40.9	89.4*	94.3*	92.8*	78.3*	37.7	93.4*	105.2*
Cc1nn2cc(-c3ccc(Cl)cc3)cnc2c1Cl	-377.7	0.0	-75.7	-289.4	-126.2	4.2	.	.	.
Cc1cccc(C)c1NS(=O)(=O)c1ccc(-c2cnc(C3CC3)o2)cc1	18.7	-31.4	28.7	47.0*	74.4*	65.2*	73.1*	34.6	50.8*
C=CCOC(=O)C1=C[C@H](c2ccc(Br)cc2)C[C@H](OCc2ccc(CO)cc2)O1	-10.2	-5.5	-4.0	-4.9	-19.3	19.6	.	.	.
Cc1ccc2[nH]cc(C(=O)CCl)c2c1	108.1*	-18.8	0.9	15.8	47.8	60.0*	85.6*	.	.	Mdm2-MdmX confirm=103.5*
CCOC(=O)C(=Cc1ccc(-n2cncn2)cc1)C(=O)OCC	103.9*	-7.7	7.1	94.5*	41.1	75.1*	21.7	90.1*	105.9*
Cn1nccc1C(=O)NC1CCN(Cc2ccccc2)CC1	14.0	17.1	-2.9	17.9	17.0	-19.5	.	.	.
Cc1ccc(C(=O)Nc2ccccc2N2CCCCC2)o1	9.1	34.0	-1.9	0.5	11.8	-8.9	.	.	.
Nc1nc(N)nc(-c2cc(O)ccc2O)n1	-17.3	3.8	-24.7	-6.0	-1.4	54.0*	72.0*	.	.	Mdm2-MdmX confirm=101.5*
CC1(Cc2cccc(F)c2)C(=O)Nc2ccc(-c3cccnc3)cc21 (stereo not drawn)	19.8	4.8	49.8	15.1	.	72.4*	66.3*	.	.
CCCOc1cccc(C2C(C(=O)c3cc4ccccc4o3)=C(O)C(=O)N2c2cc(C)on2)c1 (stereo not drawn)	4.2	-1.7	-7.4	-1.6	-7.5	66.1*	23.8	.	.
Nc1c([N+](=O)[O-])cnnc1-c1ccccc1	7.4	-11.7	-4.0	11.6	12.9	8.2	.	.	.
CC[C@@]1(c2ccccc2)C(=O)N(C(=O)OC)N1C(=O)OC	11.7	6.3	3.6	8.7	27.1	11.6	.	.	.
CC1=CC(C)(C)Nc2ccc(OC(=O)CN3C(=O)c4ccccc4C3=O)cc21	102.0*	0.6	64.0	87.5*	-4.5	50.9*	-71.5	88.0*	95.9*
CCc1nc(Cl)c(C#N)c2c1CCCC2	-18.6	-0.1	25.2	28.3	-8.1	54.6*	75.2*	.	.
Cc1cccc(C)c1NC(=O)CNC(=O)CNC(=O)c1ccc2c(c1)OCO2	-0.2	7.1	-5.6	6.7	-3.0	0.4	.	.	.
N#Cc1c(Oc2ccc3ccccc3c2)sc(C(=O)c2ccccc2)c1N	48.3	-14.9	7.6	42.5*	22.2	50.6*	-102.5	17.4	-81.7
CCOC(=O)C1=CCN(S(C)(=O)=O)C1c1ccc(C)cc1 (stereo not drawn)	-10.4	-16.8	-30.8	-1.8	.	10.9	.	.	.
SMILES	Peg3 promoter	KKLEB cytotox	Shn3 inh set2	HIF-2a inh	TRPM1 prom inh	CF NFkB block	CF NFkB inh conf	HIF-2a conf	HIF-1a counter	others
COc1ccccc1N1CCN(C(=O)c2cc(-c3cccc(Cl)c3)on2)CC1	5.9	3.1	6.1	11.7	-3.5	11.7	.	.	.
Cc1nn(-c2ccccc2)c(Cl)c1C(=O)N1CCN(c2ncnc3c2cnn3-c2ccccc2)CC1	113.8*	-16.6	70.4	11.6	51.1	62.6*	72.5*	.	.	Mdm2-MdmX confirm=99.7*
COc1ccc(C(=O)N/C(N)=N/c2nc3ccccc3o2)cc1	-88.5	0.3	.	-110.5	-45.1	-10.1	.	.	.
O=C(CSc1ccccn1)Nc1nonc1[N+](=O)[O-]	104.3*	-15.2	95.1*	46.5*	85.6*	88.2*	1.3	22.8	-33.7
S=C(Nc1cccc2ccccc12)Nc1cccc2ccccc12	-30.8	-37.0	9.6	-77.7	19.5	83.8*	11.0	.	.
CCC(C)(C)NC(=O)c1ccc(S(=O)(=O)N2CCCCCC2)cc1	6.7	14.4	3.6	12.5	7.5	-14.0	.	.	.
CCOc1ccc2c(c1)C(C)=CC(C)(C)N2	10.2	0.0	-4.7	0.4	-10.7	7.8	.	.	.
C=C1C(=O)C2=CC1CCC(=O)C1(C)CCC(OC(C)=O)C(C)(C)C1CC2O (stereo not drawn)	98.8*	9.2	83.6*	85.9*	.	82.6*	83.5*	95.5*	104.9*
O=C(Cn1ncc(Cl)c(Cl)c1=O)Nc1ccc2c(c1)OCO2	96.5*	-35.8	65.5	95.1*	78.7*	64.5*	4.1	-1.9	104.5*	Mdm2-MdmX confirm=103.0*
